Mito fusion act: inhibitors of mitochondrial division or activators of mitochondrial fusion; S. cerevisiae fusion-defective mutant growth rescue, CellTiterGlo 48 h; Potency, µM (titrated, usually from 46.1 µM), for inactives: at the highest dose growth rescue (activation), most hits filed as activators; 0.23% of 320,000 active; note: % of control where 0% means no effect; nearly all actives have a fitted effect of over 45% in size
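Yeast fusion mutant, YPEG (non-fermentable carbon), compound, 48 h at 37C non-permissive; CellTiterGlo added, 10 min RT, luminescence read. Rescued growth = division inhibition.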
SW480 rerep: inducers of DNA re-replication in SW480 colon cancer cells. SW480 DNA re-replication, Hoechst DNA content imaging, 48 h. Potency, µM (titrated, usually from 46.1 µM), for the others: top-dose re-replication activation, usual class: activators. 1.8% of 340,000 active; note: % of control where 0% means no effect; nearly all actives have a fitted effect of over 55% in size
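First, 250 cells per well were seeded. Next, compound or vehicle (23 nL) was pinned in, plates sat 48 hr at 37 C. Finally Hoechst was added for 40 min before fluorescence scanning.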
MCF10A rerep: DNA re-replication induction in MCF 10a cells; MCF 10A DNA re-replication, Hoechst nuclear intensity, 48 h; Potency, µM (highest dose often 46.1 µM), inactives show at the highest dose activity, positive = re-replication, usual class: activators; 2.9% of 350,000 active; note: % of control where 0% means no effect; nearly all actives have a fitted effect of over 50% in size
Integrin act MD: activators of alpha7 integrin expression for muscular dystrophy. 0.064% of 350,000 active. Potency, µM (top dose mostly 38.3 µM), without a hit: at the highest dose activation, usual class: activators. alpha7betagal myoblasts, beta-gal FDG fluorescence, 48 h;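 note: 100% = response of the positive control SU9516; nearly all actives have a fitted effect of over 60% in size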
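alpha7betagal+/- myoblasts (passage 13, 250/well) treated 48 h at 37C with compounds at 1:260 dilution of DMSO stock. Lysed, then beta-galactosidase activity read as FDG fluorescence (ex 480/em 540) after 30 min, with pre-read for autofluorescence.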
A-T KAP1 phos: potential ataxia-telangiectasia treatments restoring KAP-1 phosphorylation. F2112 A-T fibroblasts, KAP-1 phosphorylation AlphaLISA; neocarzinostatin DNA damage 30 min before lysis. Potency, µM (highest dose often 57.5 µM), inactives show at the top dose activation, usual class: activators. 0.19% of 320,000 active; note: % of control where 0% means no effect; nearly all actives have a fitted effect of over 45% in size
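hTERT-immortalized A-T patient fibroblasts (F2112), 500 cells/well in OPTI-MEM, 1% FBS, got compounds for 60 min, then NCS for 30 min at 37C. Lysates were then assayed for phospho-KAP-1 by AlphaLISA (anti-pKAP1 donor, anti-KAP1 acceptor beads), 6 hr at 25C.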
An asterisk follows results filed as active; [ ] = remark or other dose. Compounds with a hit are over-represented: about 4.2% of the library has one in this group of screens. Calls come from the whole dose curve; as a rule, active = well fitted activation curve with a large enough effect; inconclusive = small, poorly fitted or top-dose-only effect; inactive = no such curve, though single readings can be large or run the other way. Potency is the fitted concentration of half-maximal effect.

`CCCCC/C=N/NC(=O)c1[nH]c2ccc([N+](=O)[O-])cc2c1C` gave Mito fusion act -14%, SW480 rerep -8%, MCF10A rerep inconclusive, Integrin act MD -7% and A-T KAP1 phos -2%.
`CC(OC(=O)c1ccc(S(=O)(=O)N(C)C)cc1)C(=O)Nc1ccc(Cl)cn1` (stereo not given) gave Mito fusion act 3%, SW480 rerep -7%, MCF10A rerep 14%, Integrin act MD 1% and A-T KAP1 phos 0%.
`COCCCC1CCN(C(=O)CCc2nnc(CCCCc3ccccc3)o2)CC1` gave Mito fusion act 13%, SW480 rerep -5%, MCF10A rerep 4%, Integrin act MD 18% and A-T KAP1 phos 0%[11.5 µM].
`COc1cc(CC(=O)NCc2ccc3c(c2)OCO3)cc(OC)c1OC` gave Mito fusion act -4%, SW480 rerep -6%[9.22 µM], MCF10A rerep -10%, Integrin act MD 5% and A-T KAP1 phos -7%.
`O=C(c1ccc(-c2ccccc2Cl)o1)N1CCC1` gave Mito fusion act 11%, SW480 rerep inconclusive, MCF10A rerep 1%, Integrin act MD -20% and A-T KAP1 phos 0%.
Cc1ccccc1-c1n[nH]nc1C1=CC(=O)CC(C)(C)C1 was read as Integrin act MD -12%.
Screening Cc1ccc(NC(=O)CSc2nc3ccccc3c3nc(CCc4c(C)n[nH]c4C)nn23)cc1F returned Mito fusion act -4%, SW480 rerep 10µM*, MCF10A rerep 3.7µM*, Integrin act MD -43% and A-T KAP1 phos 8%.
For Cc1cc(C(=O)N/N=C2\CC(=O)c3ccccc32)c(C)n1-c1ccc(F)cc1 the results were Mito fusion act 0%, SW480 rerep 16µM*, MCF10A rerep 0%, Integrin act MD 2% and A-T KAP1 phos 0%.
Cc1ccc(NC(=O)NC(=O)N(C(C)C)S(C)(=O)=O)nc1 was read as Mito fusion act 6%, SW480 rerep -4%, MCF10A rerep -1%, Integrin act MD -8% and A-T KAP1 phos 0.71µM*.
For O=C1/C(=C/C=C/c2ccco2)SC(=S)N1c1ccc(O)cc1 the results were Mito fusion act -1%, SW480 rerep -3%, MCF10A rerep 4%, Integrin act MD 7% and A-T KAP1 phos -11%.
Screening C/C(=N\NC(=O)c1c(C)nc2ccccn12)c1ccc(N2CCOCC2)cc1 returned Mito fusion act 2%, SW480 rerep -1%, MCF10A rerep -2%, Integrin act MD -10% and A-T KAP1 phos -10%.
`O=C(Nc1ccc(N2CCN(C(=O)c3ccccc3)CC2)cc1)c1ccc([N+](=O)[O-])o1` gave Mito fusion act -16%, SW480 rerep -15%, MCF10A rerep inconclusive, Integrin act MD -57% and A-T KAP1 phos -2%.
For CCOC(=O)c1cccc(P(C)(C)=O)c1 the results were Mito fusion act 1%, SW480 rerep -7%, MCF10A rerep 0%, Integrin act MD 2% and A-T KAP1 phos 7%.
`CCCCn1c(-c2ccco2)nc2ccccc2c1=O` gave Mito fusion act 4%, SW480 rerep -8%, MCF10A rerep 8%, Integrin act MD -16% and A-T KAP1 phos 3%.
COc1ccc(NC(=O)C23CCC(C)(C(=O)O2)C3(C)C)cc1 (stereo not given) was read as Mito fusion act 1%, SW480 rerep 5.2µM*, MCF10A rerep 0.52µM*, Integrin act MD 6% and A-T KAP1 phos 5%.
`O=C(NCCCn1ccnc1)/C(=C/c1cccs1)NC(=O)c1ccco1` gave Mito fusion act -4%, SW480 rerep -33%, MCF10A rerep -5%, Integrin act MD 8.9µM* and A-T KAP1 phos 0%.
For CCOc1ccc2c(c1)C(C)=CC(C)(C)N2S(=O)(=O)c1ccc(C)cc1 the results were Mito fusion act 8%, SW480 rerep 13µM*, MCF10A rerep 23%, Integrin act MD -1% and A-T KAP1 phos 5%.
Screening O=C(NC(=S)Nc1cc([N+](=O)[O-])ccc1O)c1ccc2c(c1)OCO2 returned Mito fusion act 1%, SW480 rerep inconclusive, MCF10A rerep 13µM*, Integrin act MD 9% and A-T KAP1 phos 0%.
For CC(C)N(C1=N/C(=C\c2ccco2)C(=O)N1c1ccccc1)C(C)C the results were Mito fusion act -2%, SW480 rerep inconclusive, MCF10A rerep 7.3µM*, Integrin act MD 23% and A-T KAP1 phos 4%.
`O=[N+]([O-])c1ccccc1N/N=C\c1ccccc1Cl` gave Mito fusion act -2%, SW480 rerep -1%[9.22 µM], MCF10A rerep 2%, Integrin act MD 3% and A-T KAP1 phos 0%.
For COc1ccc2c(c1)C(CC(=O)NN)CCC2 (stereo not given) the results were SW480 rerep 13µM*, MCF10A rerep 2.3µM* and Integrin act MD -33%.
CCOC(=O)N1CCN(c2c(F)cc3[nH]c(=S)[nH]c3c2Br)CC1 was read as Mito fusion act 24%, SW480 rerep inconclusive, MCF10A rerep 8.2µM*, Integrin act MD -6% and A-T KAP1 phos -9%.
Screening COc1cc([N+](=O)[O-])ccc1NC(=S)NNC(=O)c1ccc2c(c1)OCO2 returned Mito fusion act 5%, SW480 rerep inconclusive, MCF10A rerep -1%, Integrin act MD -1% and A-T KAP1 phos 15%.
Screening COc1ccc(C(=O)NCCS(=O)(=O)N2CCN(C(=O)c3ccco3)CC2)cc1 returned Mito fusion act 0%, SW480 rerep 4.1µM*, MCF10A rerep 1%, Integrin act MD 4% and A-T KAP1 phos 9%.
Screening Cc1cc(OCC(=O)Nc2ccc(F)c(F)c2)nc(C(C)C)n1 returned Mito fusion act -5%, SW480 rerep 23µM*, MCF10A rerep inconclusive, Integrin act MD -36% and A-T KAP1 phos -2%.
Screening CCNc1ccc(S(N)(=O)=O)cc1[N+](=O)[O-] returned Mito fusion act -2%, SW480 rerep -11%, MCF10A rerep -3%, Integrin act MD 12% and A-T KAP1 phos -3%.
Screening CCOC(=O)c1cccc(C(=O)Oc2ccccc2)n1 returned Mito fusion act 0%, SW480 rerep 0%, MCF10A rerep 21µM*, Integrin act MD 18% and A-T KAP1 phos 4%.
Screening COc1ccc(-c2cc(-c3ccc(O)cc3)nc(N)c2C#N)cc1 returned Mito fusion act 2%, SW480 rerep 22%, MCF10A rerep inconclusive, Integrin act MD 12% and A-T KAP1 phos 10%.
